From ChEMBL document CHEMBL3988442, “University of Dundee, Small-Polar-MMV Screening Library” (2021)
For some assays here: Entries with a potency or affinity are not part of this list.

Columns and labels:
Design in all cases: scale not given: direction of the effect not stated beside the values
[1] = target: Protein translocase subunit SecA (Escherichia coli (strain K12)) (UniProt P10408); assay: Assay to Identify E. coli SecA ATPase Inhibitors; format: functional; conditions: 30 µM
[2] = target: T1, Ubiquitin-activating enzyme e1, putative (Leishmania donovani (strain BPK282A1)) (UniProt E9BSI1); assay: Leishmania donovani Ubiquitin Activating Enzyme (LdE1); format: functional; conditions: 30 µM
T1 sequence (whole entry): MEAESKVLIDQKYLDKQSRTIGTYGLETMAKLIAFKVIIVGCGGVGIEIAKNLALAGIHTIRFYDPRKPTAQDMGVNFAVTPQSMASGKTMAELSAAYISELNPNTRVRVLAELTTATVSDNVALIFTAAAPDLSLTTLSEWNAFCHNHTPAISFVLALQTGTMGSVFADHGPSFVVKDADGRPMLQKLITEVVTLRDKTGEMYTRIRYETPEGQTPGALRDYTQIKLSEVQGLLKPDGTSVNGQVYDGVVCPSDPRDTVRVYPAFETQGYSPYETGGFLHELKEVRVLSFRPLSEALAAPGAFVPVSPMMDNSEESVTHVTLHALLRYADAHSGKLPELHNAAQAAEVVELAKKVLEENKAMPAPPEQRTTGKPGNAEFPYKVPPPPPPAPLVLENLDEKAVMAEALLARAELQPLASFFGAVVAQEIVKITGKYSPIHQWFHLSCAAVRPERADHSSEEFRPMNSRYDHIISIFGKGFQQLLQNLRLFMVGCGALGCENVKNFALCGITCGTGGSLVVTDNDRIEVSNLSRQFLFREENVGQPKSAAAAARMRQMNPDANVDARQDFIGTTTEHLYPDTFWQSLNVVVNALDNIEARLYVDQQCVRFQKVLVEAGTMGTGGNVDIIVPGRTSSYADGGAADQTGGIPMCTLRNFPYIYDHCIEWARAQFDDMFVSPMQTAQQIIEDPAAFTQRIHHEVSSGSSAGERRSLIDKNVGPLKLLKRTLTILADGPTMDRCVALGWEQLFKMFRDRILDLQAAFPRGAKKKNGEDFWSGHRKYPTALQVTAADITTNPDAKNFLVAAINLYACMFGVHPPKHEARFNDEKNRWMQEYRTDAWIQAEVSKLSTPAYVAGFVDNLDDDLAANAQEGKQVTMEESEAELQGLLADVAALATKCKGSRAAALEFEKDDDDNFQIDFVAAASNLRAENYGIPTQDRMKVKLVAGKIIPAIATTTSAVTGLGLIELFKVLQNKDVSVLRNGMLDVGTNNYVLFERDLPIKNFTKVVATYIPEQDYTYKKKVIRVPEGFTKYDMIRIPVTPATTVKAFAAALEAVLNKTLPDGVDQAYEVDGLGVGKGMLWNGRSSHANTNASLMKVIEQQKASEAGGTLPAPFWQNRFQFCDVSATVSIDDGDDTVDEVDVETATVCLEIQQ

[3] = target: AMP-activated protein kinase, AMPK (Homo sapiens) (UniProt P54646+O43741+P54619+Q9UGJ0+Q9Y478+Q13131+Q9UGI9); assay: AMP-dependent Kinase enzyme assay. An in vitro enzyme assay that detects ADP turnover that is directly proportional to AMPK activity. This uses naive AMPK that is activated during the assay with MK-8722; format: functional; conditions: 30 µM
[4] = target: Sialic acid-binding Ig-like lectin 9 (Homo sapiens) (UniProt Q9Y336); assay: Hs-Siglec9 ALPHAscreen SOP 20170721; conditions: 10 µM
Sialic acid-binding Ig-like lectin 9 (Homo sapiens), sequence (Q9Y336 whole entry): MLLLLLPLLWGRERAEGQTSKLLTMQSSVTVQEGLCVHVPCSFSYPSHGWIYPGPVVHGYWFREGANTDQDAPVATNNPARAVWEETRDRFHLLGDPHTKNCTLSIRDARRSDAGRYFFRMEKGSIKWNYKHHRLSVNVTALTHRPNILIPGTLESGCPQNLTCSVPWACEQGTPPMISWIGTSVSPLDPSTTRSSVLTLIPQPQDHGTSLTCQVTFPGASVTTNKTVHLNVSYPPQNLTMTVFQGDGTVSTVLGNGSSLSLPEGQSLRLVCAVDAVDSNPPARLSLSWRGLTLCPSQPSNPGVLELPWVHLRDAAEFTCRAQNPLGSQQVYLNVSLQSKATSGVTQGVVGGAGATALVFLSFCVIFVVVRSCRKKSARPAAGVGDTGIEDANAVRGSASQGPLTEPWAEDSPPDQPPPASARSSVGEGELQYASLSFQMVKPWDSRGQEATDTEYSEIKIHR

Trypanosoma cruzi = assay: Trypanosoma cruzi phosphomannomutase and mannose-1-phosphate guanylyltransferase assay; format: functional; conditions: 10 µM
[5] = target: T2, Arginase-2, mitochondrial (Homo sapiens) (UniProt P78540); assay: in vitro enzyme assay to detect the production of urea directly proportional to the activity of Arginase II; format: functional; conditions: 33.3 µM; also: in the data most compounds retested in dose-response had high values
T2 sequence (whole entry): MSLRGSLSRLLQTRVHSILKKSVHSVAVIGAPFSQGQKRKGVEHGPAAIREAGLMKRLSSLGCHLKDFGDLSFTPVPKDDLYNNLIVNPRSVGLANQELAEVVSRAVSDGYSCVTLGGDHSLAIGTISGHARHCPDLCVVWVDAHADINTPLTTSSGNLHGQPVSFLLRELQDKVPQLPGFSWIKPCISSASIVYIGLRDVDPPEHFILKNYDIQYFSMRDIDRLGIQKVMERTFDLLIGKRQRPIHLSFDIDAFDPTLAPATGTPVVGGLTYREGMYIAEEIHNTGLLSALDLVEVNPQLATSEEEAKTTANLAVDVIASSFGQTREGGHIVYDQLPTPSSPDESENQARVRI

[6] = target: T3, Proteasome subunit beta (Trypanosoma cruzi) (UniProt O96673); assay: Trypanosoma cruzi proteasome chymotrypsin-like activity (TcProtChymo) assay.; also: in the data most compounds retested in dose-response had high values; format: functional; conditions: 9.37 µM
T3 sequence (whole entry): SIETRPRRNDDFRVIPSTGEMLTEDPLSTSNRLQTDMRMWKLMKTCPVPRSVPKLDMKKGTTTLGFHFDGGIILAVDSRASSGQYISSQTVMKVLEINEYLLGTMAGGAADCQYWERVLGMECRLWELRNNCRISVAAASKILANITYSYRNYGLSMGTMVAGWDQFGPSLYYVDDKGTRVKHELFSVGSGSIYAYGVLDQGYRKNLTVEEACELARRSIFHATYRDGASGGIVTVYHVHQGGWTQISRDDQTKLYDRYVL

Homo sapiens = organism: Homo sapiens; assay: To identify inhibition of the IFN signalling (Jak-Stat) pathway via expression of an eGFP reporter gene under the control of an IFN-stimulated response element (ISRE) containing MxA promoter.; format: functional; conditions: 30 µM
[7] = target: T4, Tyrosyl-tRNA synthetase, putative (Trypanosoma cruzi (strain CL Brener)) (UniProt Q4DSP6); assay: Trypanosoma cruzi tyrosyl tRNA synthetase (TcYRS) _High Tyrosine SOP; format: functional; conditions: 30 µM; also: in the data most compounds retested in dose-response had high values
T4 sequence (whole entry): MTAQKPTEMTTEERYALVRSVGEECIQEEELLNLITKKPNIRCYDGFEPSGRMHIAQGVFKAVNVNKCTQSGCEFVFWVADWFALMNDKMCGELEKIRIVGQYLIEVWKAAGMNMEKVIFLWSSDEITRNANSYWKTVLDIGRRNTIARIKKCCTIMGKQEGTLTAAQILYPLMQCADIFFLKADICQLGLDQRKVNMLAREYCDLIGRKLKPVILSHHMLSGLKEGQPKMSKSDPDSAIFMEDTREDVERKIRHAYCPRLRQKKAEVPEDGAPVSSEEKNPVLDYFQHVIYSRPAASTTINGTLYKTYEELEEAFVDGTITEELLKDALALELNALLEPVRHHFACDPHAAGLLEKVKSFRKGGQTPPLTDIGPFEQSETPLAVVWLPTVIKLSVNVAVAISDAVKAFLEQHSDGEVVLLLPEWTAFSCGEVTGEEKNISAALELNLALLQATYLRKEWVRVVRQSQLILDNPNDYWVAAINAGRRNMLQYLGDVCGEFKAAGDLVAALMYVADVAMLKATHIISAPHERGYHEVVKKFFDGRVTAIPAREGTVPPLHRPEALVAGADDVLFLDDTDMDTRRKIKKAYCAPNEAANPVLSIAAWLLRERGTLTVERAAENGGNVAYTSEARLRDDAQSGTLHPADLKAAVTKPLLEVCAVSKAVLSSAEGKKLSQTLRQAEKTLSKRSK

[8] = target: T4, Tyrosyl-tRNA synthetase, putative (Trypanosoma cruzi (strain CL Brener)); assay: Trypanosoma cruzi tyrosyl tRNA synthetase (TcYRS) SOP; format: functional; conditions: 30 µM
[9] = target: Chromo domain-containing protein 1 (Saccharomyces cerevisiae (strain ATCC 204508 / S288c) (Baker's yeast)) (UniProt P32657); assay: ScCHD-1 Enzyme Inhibition Assay; format: functional; conditions: 30 µM; also: in the data most compounds retested in dose-response had high values
Chromo domain-containing protein 1 (Saccharomyces cerevisiae (strain ATCC 204508 / S288c) (Baker's yeast)), sequence (P32657 whole entry, the tested form may be a part): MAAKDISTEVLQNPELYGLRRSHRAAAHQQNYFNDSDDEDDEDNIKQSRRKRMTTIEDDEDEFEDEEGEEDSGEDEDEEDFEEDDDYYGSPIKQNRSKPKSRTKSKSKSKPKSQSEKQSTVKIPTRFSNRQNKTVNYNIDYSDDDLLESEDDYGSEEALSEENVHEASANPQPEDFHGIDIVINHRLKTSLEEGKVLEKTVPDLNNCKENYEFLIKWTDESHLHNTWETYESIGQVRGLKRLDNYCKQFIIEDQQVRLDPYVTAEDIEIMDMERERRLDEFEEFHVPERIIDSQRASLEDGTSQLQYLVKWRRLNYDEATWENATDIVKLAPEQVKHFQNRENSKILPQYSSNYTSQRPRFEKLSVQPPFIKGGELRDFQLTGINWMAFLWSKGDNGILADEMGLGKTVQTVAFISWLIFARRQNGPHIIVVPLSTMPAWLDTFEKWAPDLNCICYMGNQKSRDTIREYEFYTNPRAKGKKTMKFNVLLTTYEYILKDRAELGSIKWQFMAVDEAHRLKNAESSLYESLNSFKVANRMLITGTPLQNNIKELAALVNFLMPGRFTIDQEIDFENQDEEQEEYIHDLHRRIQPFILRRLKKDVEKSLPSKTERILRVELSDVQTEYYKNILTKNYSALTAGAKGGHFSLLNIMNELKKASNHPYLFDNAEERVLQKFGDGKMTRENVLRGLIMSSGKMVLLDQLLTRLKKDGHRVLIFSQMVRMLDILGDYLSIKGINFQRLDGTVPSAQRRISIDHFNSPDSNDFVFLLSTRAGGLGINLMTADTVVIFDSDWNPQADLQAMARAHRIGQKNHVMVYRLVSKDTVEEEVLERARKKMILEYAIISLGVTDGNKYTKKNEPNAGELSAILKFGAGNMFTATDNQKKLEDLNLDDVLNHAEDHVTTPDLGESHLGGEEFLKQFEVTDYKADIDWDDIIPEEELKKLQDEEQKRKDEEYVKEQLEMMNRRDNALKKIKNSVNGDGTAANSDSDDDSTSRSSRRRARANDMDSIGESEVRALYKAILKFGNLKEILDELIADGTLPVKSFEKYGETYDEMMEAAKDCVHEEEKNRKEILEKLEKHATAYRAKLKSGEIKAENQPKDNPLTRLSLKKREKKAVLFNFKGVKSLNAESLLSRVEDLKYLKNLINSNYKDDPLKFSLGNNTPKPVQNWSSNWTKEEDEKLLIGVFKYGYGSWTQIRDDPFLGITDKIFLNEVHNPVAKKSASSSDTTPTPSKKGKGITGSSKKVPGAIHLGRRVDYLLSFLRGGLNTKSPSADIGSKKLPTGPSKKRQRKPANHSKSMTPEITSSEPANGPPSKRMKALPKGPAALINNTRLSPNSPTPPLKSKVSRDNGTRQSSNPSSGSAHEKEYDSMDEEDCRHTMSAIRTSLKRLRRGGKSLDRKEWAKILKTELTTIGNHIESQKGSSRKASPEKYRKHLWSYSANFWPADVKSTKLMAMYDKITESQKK

Protein translocase subunit SecA (Escherichia coli (strain K12)), sequence (P10408 whole entry): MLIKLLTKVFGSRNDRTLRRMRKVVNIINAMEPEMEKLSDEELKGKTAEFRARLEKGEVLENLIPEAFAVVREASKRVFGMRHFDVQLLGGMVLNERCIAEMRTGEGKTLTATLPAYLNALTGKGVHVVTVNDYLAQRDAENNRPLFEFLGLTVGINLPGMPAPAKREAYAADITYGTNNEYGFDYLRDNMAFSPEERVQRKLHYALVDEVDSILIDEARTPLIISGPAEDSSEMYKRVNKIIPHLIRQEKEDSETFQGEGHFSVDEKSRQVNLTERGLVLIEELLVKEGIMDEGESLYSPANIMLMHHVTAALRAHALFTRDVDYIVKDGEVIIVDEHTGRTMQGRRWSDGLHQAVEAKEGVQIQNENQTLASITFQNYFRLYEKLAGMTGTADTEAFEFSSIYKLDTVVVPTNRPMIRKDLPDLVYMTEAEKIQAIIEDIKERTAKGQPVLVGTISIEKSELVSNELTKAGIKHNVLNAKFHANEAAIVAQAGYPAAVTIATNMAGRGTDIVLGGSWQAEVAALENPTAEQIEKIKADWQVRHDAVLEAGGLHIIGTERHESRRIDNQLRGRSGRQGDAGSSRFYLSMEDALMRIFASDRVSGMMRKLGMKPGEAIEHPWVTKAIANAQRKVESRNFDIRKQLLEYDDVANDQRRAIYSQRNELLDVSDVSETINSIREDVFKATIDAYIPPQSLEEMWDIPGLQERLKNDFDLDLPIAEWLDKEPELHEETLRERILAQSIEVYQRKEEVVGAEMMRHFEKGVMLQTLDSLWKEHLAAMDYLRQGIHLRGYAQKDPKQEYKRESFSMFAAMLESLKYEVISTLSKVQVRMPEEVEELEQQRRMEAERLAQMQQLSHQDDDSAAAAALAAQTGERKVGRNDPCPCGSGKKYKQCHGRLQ

| SMILES | Percent Effect [1] | Percent Effect [2] | Percent Effect [3] | Percent Effect [4] | Percent Effect (Trypanosoma cruzi) | Percent Effect [5] | Percent Effect [6] | Percent Effect (Homo sapiens) | Percent Effect [7] | Percent Effect [8] | Percent Effect [9] |
| --- | --- | --- | --- | --- | --- | --- | --- | --- | --- | --- | --- |
| CC(C)(C)N1CC(C(=O)N2CCN(CCn3cccc3)CC2)CC1=O (configuration not stated) | -6.81% | 10.7% | -6.2% | 27.1% | 4.97% | 22.4% | 12% | 5.12% | 4.92% | 8.64% | -4.28% |
| COc1cc(C(=O)Nc2nc(C)no2)ccc1C | -6.11% | 25.3% | -1.3% | -0.471% | 3.12% | -4.56% | 4.83% | 33.2% | 7.39% | 26.6% | -8.84% |
| COC(=O)C(c1cc(F)ccc1F)N(C)C(=O)c1ccnc(C)n1 (configuration not stated) | -4.44% | -46.8% | 8.88% | 3.63% | -2.77% | 0.645% | 1.72% | 18.2% | 7.29% | 15.2% | -3.25% |
| CN(CC(=O)N1CCC(Oc2ccccc2)CC1)c1cnccn1 | -3.37% | 21.6% | -3.35% | 7.97% | 4.74% | 2.4% | 5.75% | 18.1% | 5.94% | 25.6% | -8.13% |
| CNS(=O)(=O)c1ccc(C(=O)N2CCCC2c2cnn(C)c2)o1 (configuration not stated) | -2.43% | 7.89% | -0.508% | -1.15% | 8.12% | 0.719% | -0.761% | 1.2% | 1.48% | 6.17% | -6.23% |
| CNc1cc(N2CCCC2CNCc2c[nH]nc2C(C)(C)C)ncn1 (configuration not stated) | -3.59% | 0% | -14.4% | -4.25% | -4.88% | -4.17% | 6% | -0.674% | 5.94% | 6.1% | 0.0939% |
| Cc1ccsc1-c1nnc(C2CCN(Cc3ccc(F)cc3)CC2)o1 | -4.79% | -9.46% | 14.3% | 4.24% | 7.31% | -4.87% | 10.8% | -11.7% | 3.23% | 3.9% | -15.5% |
| CCc1[nH]ncc1C(=O)N1CCCN(Cc2cnn(C)c2)CC1 | 0.347% | 15.6% | 6.03% | -6.37% | -0.0979% | 5.68% | 8% | 21.9% | 5.71% | 18.8% | -17.9% |
| Cc1nnc2n1CCN(C(=O)c1cc(Cl)c(Cl)n1C)C2 | -1.98% | 5.26% | -1.75% | 6.76% | 2.63% | -1.53% | 0.501% | -1.85% | -1.47% | 7.32% | -1.57% |
| COCCc1noc(CNC2CCc3nc(C(C)C)nn3C2)n1 (configuration not stated) | -1.47% | 2.6% | 8.06% | -4.34% | -1.27% | -2.74% | 6.39% | 17.2% | 0.952% | 0% | -13.7% |
| CN(C)C(=O)N1CCc2c(nnn2C)C1COCc1ccccc1 (configuration not stated) | -4.49% | 21.3% | -8.1% | -0.726% | 5.21% | -42.1% | 13.7% | -0.202% | 7.29% | 27.5% | -6.92% |
| CC(C)C1CN(c2ncc(F)cn2)CCC(=O)N1Cc1ccc(F)cc1 (configuration not stated) | -2.05% | 12.5% | -4.48% | 14.3% | 6.51% | 8.83% | 13.3% | -7.42% | 9.47% | 15.4% | -4.54% |
| CC(=O)NCC(=O)N1Cc2nccn2CC(CN2CCCC2)C1 (configuration not stated) | -4.42% | 5.41% | 1.1% | -2.08% | -5.77% | 0.955% | 19.6% | 5.21% | 6.49% | 10.3% | -0.00691% |
| CN1CCCc2cc(CNC(=O)c3ccc(NC4CC4)nc3)ccc21 | -1.41% | 6.33% | 52% | 6.12% | -0.923% | 2.8% | 0.515% | -2.19% | 6.25% | 10.1% | -6.23% |
| Cc1nc(NCc2ccc(C)o2)cc(C(=O)N2CCOCC2)n1 | -5.2% | 15.6% | -13.8% | 14.3% | 9.14% | -55.2% | 10.5% | 4.67% | 4.3% | 8.64% | -6.33% |
| O=C1CC[C@H]2[C@H](CCN2C(=O)C2CCCO2)N1CCN1CCCC1 (some centres not stated) | 1.49% | 1.33% | 6.35% | -1.83% | 0.393% | -3.7% | 10.7% | -5.66% | 2.12% | 0% | -4.01% |
| CC(c1cccnc1)N(C)Cc1csc(-c2ccccn2)n1 (configuration not stated) | -7.3% | 5.48% | -12.1% | 19.7% | 6.66% | 3.64% | 5.86% | 8.26% | 5.38% | 15% | 92.8% |
| Cc1cc(CN2CCN(C(=O)NCc3nc(C)cs3)CC2)on1 | -3.26% | 23.7% | -8.55% | -8.19% | -4.95% | 0% | 12.9% | -12.4% | 5.42% | 13.6% | -3.29% |
| Cc1cc(C)n(C2CCCN(C(=O)c3ccc(NC4CC4)nc3)C2)n1 (configuration not stated) | -6.18% | 7.79% | 5.88% | 2.52% | -4.6% | 1.05% | 7.52% | 16.1% | 4.76% | 9.41% | -13.5% |
| COc1c(C2CCCN2Cc2csc(C(C)C)n2)c(C)nn1C (configuration not stated) | -0.655% | 18.2% | -4.6% | -3.17% | -8.99% | 4.63% | 17.6% | 37.8% | 1.94% | 2.44% | -7.12% |
| CN(Cc1ccco1)Cc1ccccc1CNC(=O)c1ccc[nH]1 | 0.847% | -10.8% | -0.911% | 10% | 2.32% | 14.3% | 9.31% | 19.5% | 3.7% | 12.2% | -4.76% |
| O=C(c1ccc(F)c(F)c1)N1CCCC1CN1CCCC1 (configuration not stated) | -1.25% | 7.89% | -2.36% | -14.5% | -3.02% | -3.55% | 15.2% | -11.1% | 7.45% | 18.2% | -8.37% |
